Drawing on PubChem BioAssay (EPA / NIEHS), this text covers outcome and AC50 for three compounds.

As a reminder, the AC50 is the midpoint of the concentration-response curve, whichever way the signal moves.

Assay [1] in a line: CEETOX_H295R_TESTO: CeeTox H295R High-throughput Steroidogenesis Assay for Testosterone (TESTO) (AID 2283457). Particulars: actives raise or lower the signal. The essentials:
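H295R adrenal cells, passage ≤10, exposed to chemicals for 48 h. Testosterone in medium measured by MTBE extraction and HPLC-MS/MS against a 7-point standard curve. Bidirectional fit versus DMSO; MTT viability checked in the same wells.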

Read-out in assay [2]: Tumor necrosis factor receptor superfamily member 6 (Homo sapiens) (UniProt P25445)
Kind of assay: LTEA_HepaRG_FAS: Life Technologies and Expression Analysis (LTEA) Assay for Fas cell surface death receptor (FAS) using HepaRG (AID 2283447). Particulars: mRNA level, 48 h; actives raise or lower the signal. The gist of the method: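 FAS transcript level was measured by TaqMan qRT-PCR against three housekeeping genes after 48 h chemical exposure. Cells were HepaRG, 0.5% DMSO vehicle, with a top concentration of 100 uM and half-log dilutions over eight points, in duplicate.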

Read-out in assay [3]: Cyclin D2 (CCND2), CCND2 (gene 894)
Kind of assay: LTEA_HepaRG_CCND2: Life Technologies and Expression Analysis (LTEA) Assay for Cyclin D2 (CCND2) using HepaRG (AID 2283449). The following applies: mRNA level, 48 h; actives raise or lower the signal. The essentials: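 CCND2 transcript levels, quantified by qRT-PCR and normalised to three housekeeping genes, were fitted bidirectionally against 0.5% DMSO. HepaRG cultures were dosed 48 h in duplicate with an 8-point half-log series up to 100 uM.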

Read-out in assay [4]: flavin-containing dimethylaniline monooxygenases 3 (FMO3), FMO3 (gene 2328)
Kind of assay: LTEA_HepaRG_FMO3: Life Technologies and Expression Analysis (LTEA) Assay for flavin-containing dimethylaniline monooxygenases 3 (FMO3) using HepaRG (AID 2283453). The following applies: mRNA level, 48 h; actives raise or lower the signal. The gist of the method:
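Eight-point concentration-response in serum-free HepaRG cultures (top 100 uM, 0.5% DMSO, 48 h). Read-out: FMO3 mRNA level normalized to three endogenous control genes, fitted bidirectionally versus vehicle.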

Read-out in assay [5]: Cytochrome P450 (CYP1A1), CYP1A1 (gene 1543)
Kind of assay: LTEA_HepaRG_CYP1A1: Life Technologies and Expression Analysis (LTEA) Assay for Cytochrome P450 (CYP1A1) using HepaRG (AID 2283454). Particulars: mRNA level, 48 h; actives raise or lower the signal. The gist of the method: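 Differentiated human HepaRG cells, after 48 h plating, exposed in duplicate for 48 h in serum-free induction medium to 8 half-log concentrations up to 100 uM in 0.5% DMSO. CYP1A1 mRNA by qRT-PCR, normalized to ACTB/GAPDH/POLR2A; bidirectional fit versus DMSO.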

Read-out in assay [6]: CFLAR gene, CFLAR (gene 8837)
Kind of assay: LTEA_HepaRG_CFLAR: Life Technologies and Expression Analysis (LTEA) Assay for CFLAR gene using HepaRG (AID 2283455). Particulars: mRNA level, 48 h; actives raise or lower the signal. The gist of the method: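 Transcript level by qRT-PCR (normalized to ACTB, GAPDH and POLR2A) after 48 h chemical exposure of HepaRG cells, top concentration 100 uM with half-log steps, 0.5% DMSO vehicle, duplicates; fitted bidirectionally against DMSO baseline.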

Read-out in assay [7]: Forkhead box O1 (FOXO1), FOXO1 (gene 2308)
Kind of assay: LTEA_HepaRG_FOXO1: Life Technologies and Expression Analysis (LTEA) Assay for Forkhead box O1 (FOXO1) using HepaRG (AID 2283456). The following applies: mRNA level, 48 h; actives raise or lower the signal. The essentials:
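FOXO1 transcript quantified by qRT-PCR after 48 h chemical exposure (top 100 uM, half-log steps, 0.5% DMSO) of HepaRG cells, housekeeping-normalized (ACTB/GAPDH/POLR2A). Changes fitted in both directions relative to vehicle.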

Read-out in assay [8]: growth arrest and DNA damage 45 (GADD45A), GADD45A (gene 1647)
Kind of assay: LTEA_HepaRG_GADD45A: Life Technologies and Expression Analysis (LTEA) Assay for growth arrest and DNA damage 45 (GADD45A) using HepaRG (AID 2283458). The following applies: mRNA level, 48 h; actives raise or lower the signal. The gist of the method:
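HepaRG, 48 h exposure, 8 conc. (top 100 uM, half-log steps), 0.5% DMSO vehicle, duplicates. Read-out: qRT-PCR mRNA level, housekeeping-normalized (ACTB/GAPDH/POLR2A). Curves fit bidirectionally vs DMSO baseline.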

Read-out in assay [9]: Forkhead box O3 (FOXO3), FOXO3 (gene 2309)
Kind of assay: LTEA_HepaRG_FOXO3: Life Technologies and Expression Analysis (LTEA) Assay for Forkhead box O3 (FOXO3) using HepaRG (AID 2283459). Particulars: mRNA level, 48 h; actives raise or lower the signal. The essentials:
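FOXO3 transcript measured by qRT-PCR (normalized to ACTB, GAPDH, POLR2A) after 48 h exposure of HepaRG cells in serum-free induction medium. Duplicates, eight half-log concentrations up to 100 uM, 0.5% DMSO; gain or loss fitted against DMSO.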

Read-out in assay [10]: ABC Transporter (ABCB1), ABCB1 (gene 5243)
Kind of assay: LTEA_HepaRG_ABCB1: Life Technologies and Expression Analysis (LTEA) Assay for ABC Transporter (ABCB1) using HepaRG (AID 2283460). The following applies: mRNA level, 48 h; actives raise or lower the signal. The essentials: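 ABCB1 transcript level measured by TaqMan qRT-PCR against three housekeeping genes after 48 h chemical exposure of differentiated HepaRG cells. Top concentration 100 uM, half-log steps, eight points, 0.5% DMSO vehicle; bidirectional fit relative to DMSO.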

Read-out in assay [11]: growth arrest and DNA damage 45 (GADD45B), GADD45B (gene 4616)
Briefly: LTEA_HepaRG_GADD45B: Life Technologies and Expression Analysis (LTEA) Assay for growth arrest and DNA damage 45 (GADD45B) using HepaRG (AID 2283461). The following applies: mRNA level, 48 h; actives raise or lower the signal. The gist of the method: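 Differentiated human HepaRG cells in serum-free induction medium exposed 48 h in duplicate to eight concentrations, top 100 uM, half-log steps, 0.5% DMSO. GADD45B mRNA by TaqMan qRT-PCR, normalized to ACTB, GAPDH, POLR2A; bidirectional fit versus DMSO.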

Read-out in assay [12]: ABC Transporter (ABCC3), ABCC3 (gene 8714)
Kind of assay: LTEA_HepaRG_ABCC3: Life Technologies and Expression Analysis (LTEA) Assay for ABC Transporter (ABCC3) using HepaRG (AID 2283462). The following applies: mRNA level, 48 h; actives raise or lower the signal. The essentials:
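Differentiated human HepaRG cells exposed 48 h in serum-free induction medium, 0.5% DMSO vehicle, 8-point half-log series to 100 uM in duplicate. ABCC3 mRNA by qRT-PCR, normalised to ACTB, GAPDH, POLR2A; bidirectional fit vs DMSO.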

Read-out in assay [13]: ABC Transporter (ABCB11), ABCB11 (gene 8647)
Kind of assay: LTEA_HepaRG_ABCB11: Life Technologies and Expression Analysis (LTEA) Assay for ABC Transporter (ABCB11) using HepaRG (AID 2283463). Particulars: mRNA level, 48 h; actives raise or lower the signal. The gist of the method: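 ABCB11 transcript levels quantified by TaqMan qRT-PCR against three housekeeping genes after 48 h chemical exposure of HepaRG cultures. Concentrations up to 100 uM in half-log steps, 0.5% DMSO vehicle; both induction and suppression scored.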

Read-out in assay [14]: ABC Transporter (ABCC2), ABCC2 (gene 1244)
Kind of assay: LTEA_HepaRG_ABCC2: Life Technologies and Expression Analysis (LTEA) Assay for ABC Transporter (ABCC2) using HepaRG (AID 2283464). The following applies: mRNA level, 48 h; actives raise or lower the signal. The essentials: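 Differentiated HepaRG cells in serum-free induction medium exposed 48 h to eight half-log concentrations up to 100 uM, 0.5% DMSO, in duplicate. ABCC2 mRNA measured by qRT-PCR (TaqMan, Fluidigm), normalized to ACTB, GAPDH and POLR2A. Fitted in both directions against DMSO.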

Read-out in assay [15]: Broad substrate specificity ATP-binding cassette transporter ABCG2 (Homo sapiens) (UniProt Q9UNQ0)
Kind of assay: LTEA_HepaRG_ABCG2: Life Technologies and Expression Analysis (LTEA) Assay for ABC Transporter (ABCG2) using HepaRG (AID 2283465). The following applies: mRNA level, 48 h; actives raise or lower the signal. The gist of the method:
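ABCG2 transcript was quantified by TaqMan qRT-PCR against three housekeeping genes in HepaRG cells. Cells were treated in duplicate for 48 h across an 8-point half-log series up to 100 uM, with 0.5% DMSO vehicle. Gain or loss versus DMSO was fit.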

Read-out in assay [16]: ATP-citrate lyase (ACLY), ACLY (gene 47)
Kind of assay: LTEA_HepaRG_ACLY: Life Technologies and Expression Analysis (LTEA) Assay for ATP-citrate lyase (ACLY) using HepaRG (AID 2283466). Particulars: mRNA level, 48 h; actives raise or lower the signal. The gist of the method:
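ACLY mRNA quantified by qRT-PCR on Fluidigm arrays against three housekeeping genes, after 48 h chemical treatment of HepaRG cells (top concentration 100 uM, half-log steps, 0.5% DMSO vehicle). Up- or down-regulation fitted relative to DMSO.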

Read-out in assay [17]: Peroxisomal acyl-coenzyme A oxidase 1 (ACOX1) gene, ACOX1 (gene 51)
Briefly: LTEA_HepaRG_ACOX1: Life Technologies and Expression Analysis (LTEA) Assay for Peroxisomal acyl-coenzyme A oxidase 1 (ACOX1) gene using HepaRG (AID 2283467). The following applies: mRNA level, 48 h; actives raise or lower the signal. The gist of the method:
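ACOX1 transcript levels were quantified by TaqMan qRT-PCR against three housekeeping genes after 48 h chemical exposure of differentiated human HepaRG cells. Exposure used eight half-log steps topping at 100 uM, 0.5% DMSO vehicle, in duplicate. Bidirectional curve fits were made relative to DMSO.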

Read-out in assay [18]: Alkaline Phosphatase, Placental (ALPP) gene, ALPP (gene 250)
Briefly: LTEA_HepaRG_ALPP: Life Technologies and Expression Analysis (LTEA) Assay for Alkaline Phosphatase, Placental (ALPP) gene using HepaRG (AID 2283468). Particulars: mRNA level, 48 h; actives raise or lower the signal. The gist of the method: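 HepaRG cells plated 48 h, then exposed in duplicate for 48 h in serum-free induction medium to 8-point half-log series from 100 uM in 0.5% DMSO. ALPP mRNA by TaqMan qRT-PCR, normalized to ACTB/GAPDH/POLR2A; bidirectional fit versus DMSO.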

Read-out in assay [19]: Bcl-2 (BAD) gene, BAD (gene 572)
Briefly: LTEA_HepaRG_BAD: Life Technologies and Expression Analysis (LTEA) Assay for Bcl-2 (BAD) gene using HepaRG (AID 2283469). The following applies: mRNA level, 48 h; actives raise or lower the signal. The essentials: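 Read-out: qRT-PCR of BAD mRNA, normalized to three housekeeping genes. Human HepaRG cultures got 48 h chemical exposure in 0.5% DMSO, duplicate eight-point half-log series topping at 100 uM. Gain or loss of signal fitted versus DMSO vehicle.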

Read-out in assay [20]: Bcl-2 (BAX) gene, BAX (gene 581)
Briefly: LTEA_HepaRG_BAX: Life Technologies and Expression Analysis (LTEA) Assay for Bcl-2 (BAX) gene using HepaRG (AID 2283470). Particulars: mRNA level, 48 h; actives raise or lower the signal. The gist of the method: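 qRT-PCR read-out of BAX mRNA, normalized to three housekeeping genes, after 48 h chemical exposure of human HepaRG cells in serum-free induction medium; eight-point half-log series, top 100 uM, 0.5% DMSO vehicle; bidirectional fit versus DMSO.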

Active and inactive are the calls of the source. Rule for the calls: active = hit-call score of the fitted dose curve at least 0.9, where 1 is the maximum; inactive = score below 0.9.

Sequence of Broad substrate specificity ATP-binding cassette transporter ABCG2 (Homo sapiens) (Q9UNQ0 whole entry, looked up): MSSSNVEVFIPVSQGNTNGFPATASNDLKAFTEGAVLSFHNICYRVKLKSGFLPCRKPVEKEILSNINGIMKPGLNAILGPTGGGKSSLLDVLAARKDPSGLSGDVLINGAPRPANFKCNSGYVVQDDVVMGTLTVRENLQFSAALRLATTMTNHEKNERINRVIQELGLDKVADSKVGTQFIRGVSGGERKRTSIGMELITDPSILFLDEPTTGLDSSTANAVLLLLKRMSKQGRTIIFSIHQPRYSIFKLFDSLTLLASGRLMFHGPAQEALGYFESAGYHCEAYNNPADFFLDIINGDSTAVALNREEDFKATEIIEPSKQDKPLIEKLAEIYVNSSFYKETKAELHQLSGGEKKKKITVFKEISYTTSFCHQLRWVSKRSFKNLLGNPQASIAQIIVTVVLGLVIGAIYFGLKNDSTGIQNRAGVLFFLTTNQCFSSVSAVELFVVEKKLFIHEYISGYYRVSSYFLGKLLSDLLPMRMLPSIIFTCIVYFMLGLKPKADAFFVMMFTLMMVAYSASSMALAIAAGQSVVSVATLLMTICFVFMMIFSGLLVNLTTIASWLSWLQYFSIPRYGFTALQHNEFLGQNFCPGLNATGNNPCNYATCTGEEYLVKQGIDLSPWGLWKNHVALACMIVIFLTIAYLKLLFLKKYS

As to `COP(=O)(OC)O/C(=C\Cl)c1cc(Cl)c(Cl)cc1Cl`, the call in assay [1] was inactive.
For the compound `O=C1C2(Cl)C3(Cl)C4(Cl)C(Cl)(Cl)C5(Cl)C3(Cl)C1(Cl)C5(Cl)C24Cl` (centres undefined), the outcome in [2], in assay [5], in assay [6], in assay [8], in assay [13] and in assay [19] was inactive. Further, the AC50 in assay [3] is 91.9 µM (active); in [4], 22.6 µM (active); in assay [7], 93.5 µM (active); in assay [9], 93.2 µM (active); in [10], 91.8 µM (active); in assay [11], 93 µM (active). The AC50 was 92.7 µM (active) in assay [12]; 93.6 µM (active) in assay [14]; 15.8 µM (active) in [15]; 93.1 µM (active) in assay [16]; 0.0893 µM (active) in assay [17]; 26.7 µM (active) in [18]. Besides, in assay [20], the AC50 was 87.5 µM (active).
For `O=[N+]([O-])c1ccc(O)c([N+](=O)[O-])c1`, the compound was called inactive in assay [2], in [3], in assay [7], in assay [18], in assay [19] and in assay [20]. The AC50 in [4] is 15.3 µM (active); in assay [5], 71.5 µM (active); in [6], 13.2 µM (active); in [8], 11.5 µM (active); in assay [9] it was 28.8 µM (active); in [10], 13.6 µM (active). The concentration at half-maximal activity (AC50) in assay [11] was 50 µM (active); in assay [12], 12.4 µM (active); in [13], 12.4 µM (active); in assay [14], 13.3 µM (active); in [15] it was 12.4 µM (active); in [16] it was 4.2 µM (active). The AC50 in assay [17] was 13.3 µM (active).
